# Screens from PubChem BioAssay.
# Compounds with a hit are over-represented: about 14% of the library has one in this group of screens.
# HCMV antiviral: qHTS Assay for inhibitors of the human cytomegalovirus (HCMV). HFF cells, HCMV-luciferase reporter, 72 h; stronger effect = lower value. activity change, negative = inhibition, % at 57.5 µM. 410,000 tested, 4.5% active; in the data active means activity change below about -60%; inconclusive means no clear call, values can overlap the other calls; inactive means above about -39%
#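 Screen run at 2 compound doses on HFFs infected with reporter HCMV, MOI 1 PFU/cell. Luciferase activity from cell lysates at 72 h post infection gave inhibition relative to buffer-only and Salinomycin wells.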
# Pf growth 96h: Primary qHTS for delayed death inhibitors of the malarial parasite plastid, 96 hour incubation | P. falciparum luciferase reporter growth, 96 h | Potency, µM (series often up to 28.7 µM), without a hit: top-dose activity change, negative = inhibition, hits mostly inhibitors | 320,000 tested, 6.9% active | AID 504834, 2011; further: potency means the concentration at half of the fitted maximal effect
#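 Delayed-death screen, second-generation endpoint: infected erythrocytes, 2% hematocrit, 0.05% parasitemia final; 96 hours at 37 C, 5% CO2; luciferase detection reagent; luminescence decrease equals reduced growth.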
# LASV entry inh: qHTS for Inhibitors of binding or entry into cells for Lassa Virus. 300,000 tested, 1.2% active. Potency, µM (series often up to 37.9 µM), inactives show at the highest dose activity change, negative = inhibition, usual class: inhibitors. Lassa virus pseudotype entry inhibition, cell reporter. AID 540256, 2011; calls by dose curve; tested in HEK293 cells; further: potency means the concentration at half of the fitted maximal effect; nearly all actives have a fitted effect of over 50% in size
# MARV entry inh: qHTS for inhibitors of binding or entry into cells for Marburg Virus; Marburg virus pseudotyped entry inhibition, cell reporter; Potency, µM (series often up to 37.8 µM), for the others: top-dose activity change, negative = inhibition, usual class: inhibitors; 300,000 tested, 1.8% active; AID 540276, 2011; calls by dose curve; tested in HEK293 cells; further: potency means the concentration at half of the fitted maximal effect
# HCV inhibitor: qHTS Assay for Inhibitors of Hepatitis C Virus (HCV); Huh7.5.1 HCVcc-Cre infection, luciferase reporter, 44 h; Potency, µM (doses to about 41.8 µM), inactives show at the highest dose activity change, negative = inhibition, hits mostly inhibitors; 340,000 tested, 3.4% active; AID 651820, 2012; further: potency means the concentration at half of the fitted maximal effect
#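 After 44 h co-culture of compound, cells and HCVcc-Cre (~0.5 moi), substrate is added for 15 min at room temperature and luciferase measured over 15 sec. Cells were seeded at 1,000/well and pre-cultured 4 h.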
# Pf growth 48h: Primary qHTS for delayed death inhibitors of the malarial parasite plastid, 48 hour incubation. Potency, µM (highest dose often 28.7 µM), without a hit: at the top dose activity change, negative = inhibition, most hits filed as inhibitors. 310,000 tested, 5.9% active. P. falciparum luciferase growth in erythrocytes, 48 h. AID 504832, 2011; further: potency means the concentration at half of the fitted maximal effect
#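 Erythrocytes infected with P. falciparum carrying an integrated firefly luciferase reporter (2% hematocrit, 0.1% parasitemia final) were exposed to compounds in RPMI 1640 with 0.5% Albumax at 37 C, 5% CO2. Growth inhibition was scored as reduced luminescence.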
# * marks the source's active call; other numbers are inactive results; ? = inconclusive; . = not tested or not shown; ! = not confirmed by another sample; [ ] = remark or other dose. Unless noted, the call rests on the fitted dose curve; in most records, active means well fitted inhibition curve with a large enough effect; inconclusive means small, poorly fitted or top-dose-only effect, or another doubt; inactive means no such curve, though single readings can be large or run the other way. On the % scale 0 is the no-effect control and ±100 the full control effect.
SMILES,HCMV antiviral,Pf growth 96h,LASV entry inh,MARV entry inh,HCV inhibitor,Pf growth 48h
CC(=O)N1CCc2cc(CNC(=O)Nc3ccc(Br)c(C)c3)ccc21,-3,.,-14%[46.1 µM],.,.,.
O=[N+]([O-])c1ccccc1CNc1ccc(NCc2ccccc2[N+](=O)[O-])cc1,-74*,.,.,.,.,.
COc1ccc(CN(C)C2c3ccccc3-c3ccccc32)cc1,?,12µM*,-15%,?,-3%,?
CC1CCCN(C(=O)CN2C(=O)C(C)Oc3ccccc32)C1 (stereo not drawn),-31,11%,-9%,0%[46.1 µM],6%,-4%
Cc1cc(C)c2c(NC(=O)c3ccccc3)c(C(=O)Nc3ccc(F)cc3)sc2n1,4,.,-26%[46.1 µM],.,.,.
O=C(C1CCCN(Cc2ccccc2[N+](=O)[O-])C1)N1CCCCC1 (stereo not drawn),0,12%,.,.,20%,1%
CCCn1c(C(=O)OC)cc2c1ccn2-c1ccc(F)cc1,-11,?,-5%,0%,32µM*,?
COC(=O)C1=C(c2ccc(-c3ccccc3)c(F)c2)C[C@@H]2CC[C@H]1N2C(=O)NC(C)C,-6,?,.,.,?,?
CC(C)NC(=O)c1sc2nc3c(c(-c4cccs4)c2c1N)CN(C)CC3,-39,-17%,-16%,-1%,-6%,.
C=C1CCCC2OC(CC3=CC4/C(C)=C/CC(C)CC(/C=C(\C)C(O)C5CC(O)C(O)C(CCC(O)/C=C/C(C)=C/CCC6=NCCC(C3)C64C)O5)OC(=O)CC3OC(C(O)C1)C(O)C3O)CC(O)C2O (stereo not drawn),-78*,.,.,.,.,.
COc1ccc(/C=C\c2onc(C)c2S(=O)(=O)N2CCC(C(=O)NCc3ccco3)CC2)cc1,-22,13µM*,2%[46.1 µM],-5%[46.1 µM],7%,?
COc1ccc(C2=NOC(Cn3nc(C(=O)NCc4ccc(C)cc4)cc3-c3ccccc3)C2)cc1 (stereo not drawn),-35,10µM*,.,.,8.9µM*,10µM*
O=C(c1ccc(Br)cc1)c1sc(N2CCOCC2)nc1-c1ccccc1,42,-23%,?,?,7.9µM*,?
CN1C(c2ccccc2)CC(C)(O)CC1c1ccccc1 (stereo not drawn),-33,.,.,.,.,.
COC(=O)c1cc2c(ccn2-c2ccc(F)cc2)n1Cc1cccc(OC)c1,1,?,-28%,13%,?,?
Cc1cc(OCC(=O)N2C[C@H]3C[C@@H](C2)c2cccc(=O)n2C3)c2c(C)c(C)c(=O)oc2c1,18,-11%,.,.,-2%,1%
CC(NC(=O)COC(=O)CN1C(=O)NC2(CCCC2)C1=O)c1ccc(F)cc1 (stereo not drawn),-29,.,4%,7%,4%,.
Cn1c2c(c3ccccc31)CCN(CCCCN1CCN(c3ccccc3)CC1)C2=O,60,.,-1%[46.1 µM],?,?,.
CC1CC(=O)c2cnc(NCC3CCCO3)nc2C1 (stereo not drawn),0,9.3µM*,18%,?,17%,28%
COC(=O)c1cccc(CN2C(=O)SC(Nc3ccc(Br)cc3)C2=O)c1 (stereo not drawn),3,.,-26%[46.1 µM],6%[46.1 µM],.,.
COc1ccc2c(CN3CC=C(c4ccccc4)CC3)cc(=O)oc2c1,-34,?,12%,?,-7%,?
COc1ccc(OC)c(NC(=O)CSc2nc(=O)n(CCN(C)C)c3c2CCC3)c1,51,.,20%[46.1 µM],.,.,.
COC(=O)C1=C(c2ccc(F)cc2F)C[C@@H]2CC[C@H]1N2C(=O)NCCOc1ccccc1,-11,4.1µM*,.,.,21%,?
O=C(NNc1ccccc1)c1ccccc1,16,.,-29%,?,-2%,.
CCCN(Cc1cccs1)C(=O)Nc1ccccc1C,28,.,2%[46.1 µM],?,.,.
SMILES,HCMV antiviral,Pf growth 96h,LASV entry inh,MARV entry inh,HCV inhibitor,Pf growth 48h
CN(CC(=O)Nc1ccc(F)cc1)C(=O)c1ccc(-c2ccc(F)cc2)o1,-16,.,.,.,.,.
O=C(Nc1ccc(Nc2cccnc2)cc1)c1c[nH]c2ccccc12,-27,.,.,.,.,.
COc1ccc(/C=N/NC(=O)c2cccnc2)cc1COc1ccc([N+](=O)[O-])c(C)c1,-76*,-15%,?,?,-68%,-11%
CCCNC(=O)N1[C@H]2CC[C@@H]1C(C(=O)OC)=C(c1ccc(-c3ccccc3)c(F)c1)C2,10,?,.,.,7.9µM*,9.3µM*
COc1ccccc1-c1cn(CC[C@@H]2CC[C@H](NC(=O)C3CCC3)[C@@H](CO)O2)nn1,-4,.,.,.,.,.
O=C(OCC(=O)N1CCN(C(=O)c2ccco2)CC1)c1ccccc1OCc1ccccc1,9,12µM*,1%,-1%,31%,-8%
CCN1CCN(c2ccc(NC(=O)c3ccc([N+](=O)[O-])o3)cc2Cl)CC1,-96*,?,?,?,?,?
Cc1ccc(C(=O)Nc2ccccc2-c2ccccc2)cc1S(=O)(=O)Nc1cccc(C)c1C,-34,2%,-42%,?,10µM*,?
Oc1cc(NCc2ccccc2)cc2cccnc12,.,2.6µM*,.,.,.,1.9µM*
Cc1[nH]n(-c2cccc(Cl)c2)c(=O)c1-c1ccccc1,88,5.9µM*,4%,1%[46.1 µM],24%,.
CCOC(=O)C1CCN(S(=O)(=O)c2ccc(OC)c(C(=O)N3CCCCCC3)c2)CC1,24,-5%,15%,-8%[46.1 µM],1%,-4%
CCN1CCN(Cc2nc3ccc([N+](=O)[O-])cc3c(=O)n2-c2ccccc2F)CC1,103,28%,.,.,5%,-15%
COc1ccc(CCNC(=O)Cn2c(=O)n(Cc3ccco3)c(=O)c3ccc(Cl)cc32)cc1OC,?,26%,-6%,?,11µM*!,?
CC1CCN(C(=O)c2ccc(N3CC4CC(C3)c3cccc(=O)n3C4)c([N+](=O)[O-])c2)CC1 (stereo not drawn),-35,2.3µM*,-3%,?,33%,9%
COc1cc2c(cc1OC)C(=O)C(CC1CCN(Cc3ccccc3)CC1)C2 (stereo not drawn),-16,9.5µM*,.,.,1.4µM*,?
CC(C)Oc1ccc(CNC(=O)c2ccc3c(c2)N(Cc2ccc(F)cc2)CCS3)cc1,9,.,.,?,.,.
COc1ccc(C(c2nnnn2Cc2ccc(F)cc2)N2CCN(c3ccc(OC)cc3)CC2)cc1 (stereo not drawn),30,50%,3.2µM*,?,-22%,10µM*
CC(C)OP(=O)(OC(C)C)C1(O)C(=O)Nc2ccccc21 (stereo not drawn),30,2.6µM*,19%,-5%,1%,-1%
CC(=O)c1ccc(Nc2cc(C)nc3ncnn23)cc1,46,-14%,8%,-1%,19%,?
